The entries come from a sample that favours hits as a whole.
KDM5B inh – Primary screen for KDM5B Histone Demethylases FDH-coupled qHTS | Lysine-specific demethylase 5B (Homo sapiens), Q9UGL1 | KDM5B demethylase, FDH-coupled NADH fluorescence (FDH is formaldehyde dehydrogenase) | Potency, µM (top dose mostly 57.7 µM), hits mostly inhibitors | 220,000 tested, 2.6% active | AID 1347165, 2019; active = well fitted inhibition curve with a large enough effect; also: nearly all actives have a fitted effect of over 70% in size
Target sequence (Q9UGL1 whole entry, looked up): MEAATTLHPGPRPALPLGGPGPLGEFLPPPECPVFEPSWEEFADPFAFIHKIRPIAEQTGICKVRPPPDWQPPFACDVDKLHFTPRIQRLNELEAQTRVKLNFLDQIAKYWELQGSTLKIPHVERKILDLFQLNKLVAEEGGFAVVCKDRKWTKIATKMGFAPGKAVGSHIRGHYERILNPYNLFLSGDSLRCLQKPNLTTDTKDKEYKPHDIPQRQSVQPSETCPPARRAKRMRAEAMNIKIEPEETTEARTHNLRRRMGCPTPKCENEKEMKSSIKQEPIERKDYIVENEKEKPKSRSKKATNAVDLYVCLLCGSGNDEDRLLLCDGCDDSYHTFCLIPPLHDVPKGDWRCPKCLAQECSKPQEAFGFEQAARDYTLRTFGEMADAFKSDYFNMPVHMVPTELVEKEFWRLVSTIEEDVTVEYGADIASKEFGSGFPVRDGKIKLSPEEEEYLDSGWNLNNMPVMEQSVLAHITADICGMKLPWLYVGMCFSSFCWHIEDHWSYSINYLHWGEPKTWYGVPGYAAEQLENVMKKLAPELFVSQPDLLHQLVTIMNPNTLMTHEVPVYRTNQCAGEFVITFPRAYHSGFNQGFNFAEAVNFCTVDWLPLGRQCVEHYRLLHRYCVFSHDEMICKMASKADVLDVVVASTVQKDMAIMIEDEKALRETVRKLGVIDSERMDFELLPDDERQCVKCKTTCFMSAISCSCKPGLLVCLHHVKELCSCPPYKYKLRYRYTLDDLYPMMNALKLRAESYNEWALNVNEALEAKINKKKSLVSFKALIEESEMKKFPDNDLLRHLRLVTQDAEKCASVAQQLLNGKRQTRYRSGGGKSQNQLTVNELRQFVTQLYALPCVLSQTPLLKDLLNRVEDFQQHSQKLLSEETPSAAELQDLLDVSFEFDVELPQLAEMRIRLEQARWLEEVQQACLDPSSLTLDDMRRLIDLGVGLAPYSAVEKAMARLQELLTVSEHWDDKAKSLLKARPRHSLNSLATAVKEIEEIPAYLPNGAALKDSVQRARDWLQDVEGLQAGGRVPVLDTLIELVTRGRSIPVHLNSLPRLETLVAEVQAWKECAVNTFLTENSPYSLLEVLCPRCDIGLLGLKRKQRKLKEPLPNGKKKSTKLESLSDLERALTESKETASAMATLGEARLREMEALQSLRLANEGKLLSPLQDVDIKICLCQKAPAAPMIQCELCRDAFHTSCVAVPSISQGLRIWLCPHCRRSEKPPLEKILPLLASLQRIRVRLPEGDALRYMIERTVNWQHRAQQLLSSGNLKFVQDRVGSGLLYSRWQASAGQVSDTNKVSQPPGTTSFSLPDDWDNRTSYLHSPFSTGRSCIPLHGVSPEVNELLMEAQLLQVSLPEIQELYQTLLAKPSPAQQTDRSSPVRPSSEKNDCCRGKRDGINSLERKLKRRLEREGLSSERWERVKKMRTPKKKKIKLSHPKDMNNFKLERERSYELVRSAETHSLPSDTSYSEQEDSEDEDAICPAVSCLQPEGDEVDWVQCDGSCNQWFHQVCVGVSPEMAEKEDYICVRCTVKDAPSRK
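Coupled FDH/NAD⁺ fluorescence readout. KDM5BΔAP 200 nM final; compound titration, 10 min RT preincubation; substrate mix 12.5 µM H3K4me3, 25 µM 2-OG, 50 µM Fe(II), 100 µM ascorbate, 0.25 mM NAD⁺, 0.25 U/mL FDH; ΔRFU over 30 min.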
Numbers stand for hits; . = inactive; [ ] = another dose, or the depositor's remark.

SMILES	KDM5B inh
CN1C(=O)CCC2(CNC(=O)c3cnccn3)CCC=C12 (stereo not given)	.
O=C1CC(c2ccc(C(F)(F)F)cc2)c2cnn(Cc3ccc4c(c3)OCO4)c2N1 (stereo not given)	.
CC(=O)Nc1ccc(OCC(=O)NCc2ccc(N3CCOCC3)cc2)nc1	.
CC1=C[C@@H](CN2CCN(CCO)CC2)[C@H](C(C)C)C[C@H]1Cc1nnc(-c2ccncc2)o1	.
CNC(=O)NC(=O)C(C)Sc1ncc(-c2ccc(F)cc2)n1CC(C)C (stereo not given)	.
CC(Oc1ccccc1Cl)C(=O)NCc1csc(-c2ccccc2)n1 (stereo not given)	.
Cc1ccc(-c2nc3scc(CCNC(=O)Cc4ccc(Cl)cc4)n3n2)cc1	.
CC(C1=C(O)CC(C)(C)CC1=O)C1=C(O)CC(C)(C)CC1=O	.
CCCNc1nc2ccccc2nc1C(=O)Nc1ccc(C(=O)OCC)cc1	.
O=C(NC1CC1)c1ccc2nnc(-c3ccc(C(F)(F)F)cc3)n2c1	56.2µM
Cn1c2c(c3ccccc31)CN(C(=O)Nc1ccccc1)CC2	22.4µM
COc1ccc2[nH]c(C(=O)N(C)Cc3ccccc3)c(C)c2c1	.
NC(=O)CNC(=O)C1=C[C@@H](Oc2cc(F)ccc2Br)[C@H](O)[C@H](O)C1	.
Cc1nc(-c2ccc(OC3CCN(C(=O)Nc4ccccc4)C3)cc2)no1 (stereo not given)	.
O=C(O)c1ccc(CN2Cc3[nH]cnc3C[C@H]2c2nc(-c3cccc([N+](=O)[O-])c3)no2)cc1	.
COc1cccc2c1OCCCN(C(=O)CC1COCCN1)C2 (stereo not given)	.
CC(CCc1ccco1)NC(=O)CCc1nnc2ccc(N3CCC4(CC3)OCCO4)nn12 (stereo not given)	.
c1coc(-c2ccnc3nc(-c4cccs4)nn23)c1	28µM
O=c1cc(CN2CCN(S(=O)(=O)c3ccc(Cl)cc3)CC2)c2cc(Cl)c(O)cc2o1	.
COCC(=O)N[C@H]1C[C@H]2C(=O)Nc3ccc(/C=C/c4ccccc4)cc3C(=O)N2C1	.
CC1=C[C@@H](CN2CCN(c3ccccn3)CC2)[C@H](C(C)C)C[C@H]1Cc1nnc(-c2ccccc2)o1	28µM
Cn1cc(-c2cc(=O)c3ccnc(NCc4ccc(F)cc4)c3o2)cn1	31.6µM
CC(=O)N[C@@H]1CNC[C@H]1CO	.
Cc1cc(C)c([S+](=O)([O-])c2nnn3c2nc(NC2CC2)c2ccccc23)c(C)c1	.
CCN(CC)c1ccc(C=Nc2ccc(Br)c(Cl)c2)cc1	.
SMILES	KDM5B inh
CCOc1c(C(=O)OC)sc2ccc(NC(=O)c3ccccc3F)cc12	.
CC(C)c1ccc(C(=O)N2CC(C(=O)NCCc3ccncc3)C3(CCOCC3)C2)cc1 (stereo not given)	.
Clc1ccc(-c2cc3c(cn2)CN(Cc2ccncc2)CCN3)cc1	32µM
C#CCNC(=O)[C@@H]1Cc2cn(CC#CC)c3cccc(c23)[C@H](CC(C)C)N1	.
O=C(CCc1nc2ccccc2[nH]1)N1CCCC(Cc2noc(-c3ccccc3)n2)C1 (stereo not given)	.
COc1ccc(CC2CCN(C(=O)c3c(C)noc3-c3ccc4c(c3)OCO4)CC2)cc1	20µM
Cn1c(SCc2coc(-c3cccs3)n2)nnc1-c1ccccc1	.
O=C(NC1CCCCCCC1)c1ccc(Br)cc1	.
Cc1ncc2n1C(=O)N(C1CCN(Cc3ccc(C(F)(F)F)cc3)CC1)C2	.
Cc1ccc(C)c(NC(=O)Cn2c(=O)n(-c3ccccc3)c(=O)c3c2cc(C)n3C)c1	.
CCCS(=O)(=O)NC[C@@H]1C=C(C)[C@H](Cc2nnc(-c3ccccc3F)o2)C[C@H]1C(C)C	.
Cc1[nH]c2ccccc2c1C(=O)OC(C)C(N)=O (stereo not given)	.
O=C(NCc1ccc(Cl)nc1)c1ccn2nccc2c1	.
CCc1nc(-c2c3n(c(=O)n(CC(=O)Nc4cccc(C)c4C)c2=O)CCCC3)no1	.
CCC1(N2CCN(S(=O)(=O)c3ccc(F)c(C)c3)CC2)CCN(C(=O)NC)C1 (stereo not given)	.
c1ccc(-c2nnc([C@H]3CCN(Cc4ccc5c(c4)OCO5)C3)o2)cc1	.
COc1ccccc1CCNC(=O)c1sc(NCC(C)C)nc1C	.
CC(=O)c1ccc(NS(=O)(=O)c2cc(-c3nc(-c4ccc(Cl)cc4)no3)sc2C)cc1	.
CNC(=O)N1CCC(Oc2ccccc2-c2nc(C3CC3)no2)C1 (stereo not given)	.
CSc1cccc(NC(=O)CSc2n[nH]c(-c3ccccc3Cl)n2)c1	.
CN(C)c1cccc(-c2cnc(Nc3cncnc3)c3c2CCO3)c1	.
O=C1Nc2ccc(-c3ccc4c(c3)OCO4)cc2C(=O)N2CCN(C(=O)C3CCCC3)C[C@@H]12	22.4µM
Cc1sc(-n2cnnn2)c(C(=O)Nc2ccc3c(c2)OCCO3)c1C	.
Cc1ccc2c(C(=O)NCc3ccccc3Cl)cc(NC(=O)C(C)C)cc2n1	14.1µM
CC(=O)NC(Cc1c[nH]c2ccccc12)C(=O)N1CCN(S(=O)(=O)c2ccccc2F)CC1 (stereo not given)	.
SMILES	KDM5B inh
Cn1c(=O)c2c(nc(NCc3ccco3)n2Cc2ccc(Br)cc2)n(C)c1=O	.
Cc1ccccc1C(=O)NC(C(=O)N1CCCC1)C1CCN(C(=O)c2ccc3c(c2)OCO3)CC1 (stereo not given)	.
CCCc1nc(SCC(=O)N2CCOCC2)c2c(C)c(C)sc2n1	.
CC(=O)N1CCc2c(n(Cc3cccnc3)n(CCc3ccccc3)c2=O)C1	.
Cn1ncc(N2CCCC(CC(=O)NC3CCCCC3)C2)cc1=O (stereo not given)	.
CC(C)c1nnc2ccc(N3CCCCCC3)nn12	.
C=CC[C@@H]1CC=C[C@@H](C)N1C(=O)c1cc(OC)ccc1OC1CCN(C(=O)C2CC2)CC1	.
CCc1cccc2c(C(CC(=O)NCc3ccco3)c3ccc(C)cc3)c[nH]c12 (stereo not given)	28µM
CC(=O)N1CCN(C(=O)C2(C)CCc3cnc(Nc4ccccc4)nc32)CC1 (stereo not given)	.
CCc1ccc(-c2noc(CCC(=O)Nc3ccccc3N3CCOCC3)n2)cc1	.
COc1ccc(-c2nnc3ccc(N4CCN(c5ccccn5)CC4)nn23)nc1	.
O=C(c1nc(-c2cccc(C(F)(F)F)c2)c2cnccn12)N1CCOCC1	10µM
CCCC(C)N1CC2(CCN(C(=O)c3c(CC)noc3C)CC2)OC1=O (stereo not given)	.
CCN(CC)C(CNS(=O)(=O)c1ccc(C#N)cc1)c1ccsc1 (stereo not given)	.
Cc1nc2ccc(NC(=O)C3CCCC3)cc2s1	.
Cc1ccc(Sc2ccc(N=CN(C)C)cc2)cc1C	.
CN1c2cccnc2CN(C2CCCCC2)CC[C@H]1CO	.
CCc1ccc(NC(=O)c2cc3ccccn3n2)cc1	.[11.5 µM]
COc1ccc(NC(=O)CCc2ncc(-c3ccccc3F)o2)cc1Cl	.
COc1cccc(S(=O)(=O)N2CC(Oc3ccccc3-c3noc(C)n3)C2)c1	.
COc1ccc(-c2cccc(C(=O)O)c2)cc1	.
CC[C@H]1CN(C(=O)C(C)(C)C)CC[C@H]1CC(=O)Nc1ccccc1	.
CC(=O)N1CCN(C(=O)CCc2nc(Cc3ccccc3)no2)CC1	.
CC1(C(=O)O)CCN(C(=O)c2ccc3c(c2)OCO3)CC1	.
